Data published in PubChem BioAssay AID1159580 (chemical genetic matrix, 2015).
The whole screen tested about 5,500 compounds, of which about 2,000 (36%) were called active. Another 18% or so got no clear call; they are omitted. Rule as the data show it: active = normalized growth mostly below about 0.91 (no sharp cut-off); inconclusive = no clear call, values can overlap the other calls; inactive = mostly above about 0.92. The list shows a part of the results.

Experiment: chemical genetic growth profiling, strain panel (AID 1159580);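 also: tested at 20 µM; growth read once vehicle control cultures reached saturation at 30 °C; 1 = growth at the plate median or of vehicle wells; lower values mean less growth of the strain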
Details: S. cerevisiae deletion strains, growth OD

Measured: normalized growth

COc1ccc(C2=C(C(C)=O)C(C)=NC(=S)C2C#N)cc1 (stereo not given)
active: locus YPR135W, strain CTF4, hits give low values 0.356
inactive: locus YAL013W, strain DEP1, hits give low values 1.01 | locus YBR229C, strain ROT2, hits give low values 1.02 | locus YCL061C, strain MRC1, hits give low values 1.01 | locus YDL101C, strain DUN1, hits give low values 1.05 | locus YDR150W, strain NUM1, hits give low values 0.933 | locus YEL061C, strain CIN8, hits give low values 1.04 | locus YGR078C, strain PAC10, hits give low values 0.993 | locus YHR030C, strain SLT2, hits give low values 0.947 | locus YHR087W, strain rtc3, hits give low values 1.04 | locus YJL187C, strain SWE1, hits give low values 1 | locus YJR043C, strain POL32, hits give low values 1.04 | locus YJR075W, strain HOC1, hits give low values 1.01 | locus YKL190W, strain CNB1, hits give low values 0.987 | locus YLR039C, strain RIC1, hits give low values 0.977 | locus YLR058C, strain SHM2 (second series), hits give low values 0.994 | locus YLR085C, strain ARP6, hits give low values 0.89 | locus YLR262C, strain YPT6, hits give low values 0.972 | locus YML094W, strain GIM5, hits give low values 1.12 | locus YMR219W, strain ESC1, hits give low values 0.998 | locus YMR263W, strain SAP30, hits give low values 0.905 | locus YMR307W, strain GAS1, hits give low values 0.702 | locus YNL128W, strain TEP1, hits give low values 0.983 | locus YNL153C, strain GIM3, hits give low values 1.03 | locus YNL298W, strain CLA4 (second series), hits give low values 0.89 | locus YNL322C, strain KRE1, hits give low values 1 | locus YNR030W, strain Alg12, hits give low values 0.987 | locus YOL006C, strain TOP1, hits give low values 0.754 | locus YPL055C, strain LGE1, hits give low values 0.97 | locus YPL241C, strain CIN2, hits give low values 0.943
